Source: the supplement of paper PMC8728848
The entries come from a sample that favours the strongest signals as a whole.

How the values were obtained:
Experiment in all cases: glycan array binding signal (z-score within array); higher = stronger binding
Settings in all cases: glycan notation: IUPAC condensed, linker removed
[1] = biological target: Fuc(a1-2)Gal(b1-3)GlcNAc(b1-3)GalNAc
Summary of the method: (§1)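 Glycan array binding is given as a within-array Z-score, which can be read as non-binding when negative. The arrays, 3228 of them, came from the Consortium for Functional Glycomics database and were retained only where the protein sequence was available. Z-scores were averaged across arrays of the same protein sequence at different concentrations or buffers and across linkers.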

[2] = biological target: Fuc(a1-2)Gal(b1-3)[Fuc(a1-4)]GlcNAc
Summary of the method: as §1

[3] = biological target: Fuc(a1-2)Gal(b1-4)GlcNAc(b1-6)GalNAc
Summary of the method: as §1

[4] = biological target: Fuc(a1-2)Gal(b1-4)[Fuc(a1-3)]GlcNAc(b1-3)Gal(b1-4)[Fuc(a1-3)]GlcNAc(b1-3)Gal(b1-4)[Fuc(a1-3)]GlcNAc
Summary of the method: as §1

[5] = biological target: Fuc(a1-2)[Gal(a1-3)]Gal(b1-3)GlcNAc
Summary of the method: as §1

[6] = biological target: Fuc(a1-2)[Gal(a1-3)]Gal(b1-4)GlcNAc
Summary of the method: as §1

[7] = biological target: Fuc(a1-2)[Gal(a1-3)]Gal(b1-4)[Fuc(a1-3)]GlcNAc
Summary of the method: as §1

[8] = biological target: Fuc(a1-2)[GalNAc(a1-3)]Gal(b1-4)GlcNAc(b1-2)Man
Summary of the method: as §1

[9] = biological target: Fuc(a1-2)[GalNAc(b1-3)]Gal
Summary of the method: as §1

[10] = biological target: Fuc(a1-3)[Gal(b1-4)]GlcNAc(b1-3)GalNAc
Summary of the method: as §1

Gal(a1-3)Gal(b1-3)GlcNAc = biological target: Gal(a1-3)Gal(b1-3)GlcNAc
Summary of the method: as §1

[11] = biological target: Gal(a1-3)Gal(b1-4)[Fuc(a1-3)]GlcNAc
Summary of the method: as §1

Gal(b1-3)Gal = biological target: Gal(b1-3)Gal
Summary of the method: as §1

Gal(b1-3)GlcNAc = biological target: Gal(b1-3)GlcNAc
Summary of the method: as §1

[12] = biological target: Gal(b1-3)GlcNAc(b1-3)Gal(b1-4)GlcNAc(b1-2)[Gal(b1-3)GlcNAc(b1-3)Gal(b1-4)GlcNAc(b1-6)]Man(a1-6)[Gal(b1-3)GlcNAc(b1-3)Gal(b1-4)GlcNAc(b1-2)Man(a1-3)]Man(b1-4)GlcNAc(b1-4)[Fuc(a1-6)]GlcNAc
Summary of the method: as §1

[13] = biological target: Gal(b1-3)GlcNAc(b1-3)Gal(b1-4)GlcNAc(b1-6)[Gal(b1-3)GlcNAc(b1-3)]Gal(b1-4)Glc
Summary of the method: as §1

Gal(b1-4)Gal = biological target: Gal(b1-4)Gal
Summary of the method: as §1

[14] = biological target: Gal(b1-4)GlcNAc(b1-2)Man(a1-3)[Gal(b1-4)GlcNAc(b1-2)Man(a1-6)]Man(b1-4)GlcNAc(b1-4)[Fuc(a1-6)]GlcNAc
Summary of the method: as §1

[15] = biological target: Gal(b1-4)GlcNAc(b1-2)Man(a1-3)[Gal(b1-4)GlcNAc(b1-2)Man(a1-6)][GlcNAc(b1-4)]Man(b1-4)GlcNAc(b1-4)[Fuc(a1-6)]GlcNAc
Summary of the method: as §1

[16] = biological target: Gal(b1-4)GlcNAc(b1-2)[Gal(b1-4)GlcNAc(b1-4)]Man(a1-3)[GlcNAc(b1-4)][Gal(b1-4)GlcNAc(b1-2)Man(a1-6)]Man(b1-4)GlcNAc(b1-4)GlcNAc
Summary of the method: as §1

[17] = biological target: Gal(b1-4)GlcNAc(b1-2)[Gal(b1-4)GlcNAc(b1-6)]Man(a1-6)[GlcNAc(b1-4)][Gal(b1-4)GlcNAc(b1-2)[Gal(b1-4)GlcNAc(b1-4)]Man(a1-3)]Man(b1-4)GlcNAc(b1-4)[Fuc(a1-6)]GlcNAc
Summary of the method: as §1

[18] = biological target: Gal(b1-4)GlcNAc(b1-3)Gal(b1-4)GlcNAc(b1-2)Man(a1-3)[Gal(b1-4)GlcNAc(b1-3)Gal(b1-4)GlcNAc(b1-2)Man(a1-6)]Man(b1-4)GlcNAc(b1-4)[Fuc(a1-6)]GlcNAc
Summary of the method: as §1

[19] = biological target: Gal(b1-4)GlcNAc(b1-3)Gal(b1-4)GlcNAc(b1-3)Gal(b1-4)GlcNAc(b1-3)Gal(b1-4)GlcNAc(b1-2)Man(a1-3)[Gal(b1-4)GlcNAc(b1-3)Gal(b1-4)GlcNAc(b1-3)Gal(b1-4)GlcNAc(b1-3)Gal(b1-4)GlcNAc(b1-2)Man(a1-6)]Man(b1-4)GlcNAc(b1-4)GlcNAc
Summary of the method: as §1

[20] = biological target: Gal(b1-4)GlcNAc(b1-3)Gal(b1-4)GlcNAc(b1-3)Gal(b1-4)GlcNAc(b1-3)Gal(b1-4)GlcNAc(b1-2)Man(a1-3)[Gal(b1-4)GlcNAc(b1-3)Gal(b1-4)GlcNAc(b1-3)Gal(b1-4)GlcNAc(b1-3)Gal(b1-4)GlcNAc(b1-2)Man(a1-6)]Man(b1-4)GlcNAc(b1-4)[Fuc(a1-6)]GlcNAc
Summary of the method: as §1

[21] = biological target: Gal(b1-4)GlcNAc(b1-3)Gal(b1-4)GlcNAc(b1-3)Gal(b1-4)GlcNAc(b1-3)Gal(b1-4)GlcNAc(b1-3)Gal(b1-4)GlcNAc(b1-2)Man(a1-3)[Gal(b1-4)GlcNAc(b1-3)Gal(b1-4)GlcNAc(b1-3)Gal(b1-4)GlcNAc(b1-3)Gal(b1-4)GlcNAc(b1-3)Gal(b1-4)GlcNAc(b1-2)Man(a1-6)]Man(b1-4)GlcNAc(b1-4)[Fuc(a1-6)]GlcNAc
Summary of the method: as §1

[22] = biological target: Gal(b1-4)GlcNAc(b1-3)Gal(b1-4)GlcNAc(b1-3)Gal(b1-4)GlcNAc(b1-3)Gal(b1-4)GlcNAc(b1-3)Gal(b1-4)GlcNAc(b1-2)[Gal(b1-4)GlcNAc(b1-3)Gal(b1-4)GlcNAc(b1-3)Gal(b1-4)GlcNAc(b1-3)Gal(b1-4)GlcNAc(b1-3)Gal(b1-4)GlcNAc(b1-6)]Man(a1-6)[Gal(b1-4)GlcNAc(b1-3)Gal(b1-4)GlcNAc(b1-3)Gal(b1-4)GlcNAc(b1-3)Gal(b1-4)GlcNAc(b1-3)Gal(b1-4)GlcNAc(b1-2)Man(a1-3)]Man(b1-4)GlcNAc(b1-4)[Fuc(a1-6)]GlcNAc
Summary of the method: as §1

[23] = biological target: Gal(b1-4)GlcNAc(b1-3)GalNAc
Summary of the method: as §1

Gal3S6S(b1-4)GlcNAc6S = biological target: Gal3S6S(b1-4)GlcNAc6S
Summary of the method: as §1

B1: AFL5 (Aspergillus fumigatus), Q4WB00 (protein)
chain: MDNFMEMTKKLGHQPELLRLRALDATYDDALEGKLVVAPLDMSEPGKKILDSGTADGTWLRNVRSKQSVPHDYYGSDVEGELFPKDPDGITYFAHSFKDPWPQQYLGFFDLVHIRGSLAGSAPEGPAPVIQNLTTLLKPGGWVQLMEMNAFSPPPNGPAMTDFAKMASEMFTGIGVGDFANNNKSMLEDAGLKNVQEKRVIVNLGKKAKPELHDQSIHGVTGPIVPLTSVARTVKSSFTGEQLDALPARVKEELETEGGQVEMIIAFGQKA
Q: B1 was tested. Which “glycan array binding signal (z-score)” value [1] did it give?
A: -0.31

Q: What about the “glycan array binding signal (z-score)” value [2] of the same binder?
A: -0.036

Q: What about the “glycan array binding signal (z-score)” value [3] of the same binder?
A: -0.782

Q: What about the “glycan array binding signal (z-score)” value [4] of the same binder?
A: -0.555

Q: What about the “glycan array binding signal (z-score)” value [5] of the same binder?
A: -0.252

Q: And the “glycan array binding signal (z-score)” value [6]?
A: -0.456

Q: What about the “glycan array binding signal (z-score)” value [7] of the same binder?
A: -0.109

Q: What about the “glycan array binding signal (z-score)” value [8] of the same binder?
A: -0.322

Q: And the “glycan array binding signal (z-score)” value [9]?
A: -0.258

Q: What about the “glycan array binding signal (z-score)” value [10] of the same binder?
A: -0.016

Q: And the “glycan array binding signal (z-score)” value (Gal(a1-3)Gal(b1-3)GlcNAc)?
A: -0.285

Q: And the “glycan array binding signal (z-score)” value [11]?
A: 21.5

Q: What about the “glycan array binding signal (z-score)” value (Gal(b1-3)Gal) of the same binder?
A: -0.063

Q: What about the “glycan array binding signal (z-score)” value (Gal(b1-3)GlcNAc) of the same binder?
A: -0.272

Q: And the “glycan array binding signal (z-score)” value [12]?
A: 1.17

Q: What about the “glycan array binding signal (z-score)” value [13] of the same binder?
A: -0.412

Q: And the “glycan array binding signal (z-score)” value (Gal(b1-4)Gal)?
A: -0.502

Q: What about the “glycan array binding signal (z-score)” value [14] of the same binder?
A: 0.004

Q: What about the “glycan array binding signal (z-score)” value [15] of the same binder?
A: -0.411

Q: What about the “glycan array binding signal (z-score)” value [16] of the same binder?
A: -0.134

Q: What about the “glycan array binding signal (z-score)” value [17] of the same binder?
A: 3.2

Q: And the “glycan array binding signal (z-score)” value [18]?
A: 1.35

Q: And the “glycan array binding signal (z-score)” value [19]?
A: 0.075

Q: And the “glycan array binding signal (z-score)” value [20]?
A: 1.69

Q: What about the “glycan array binding signal (z-score)” value [21] of the same binder?
A: 1.46

Q: And the “glycan array binding signal (z-score)” value [22]?
A: 1.6

Q: What about the “glycan array binding signal (z-score)” value [23] of the same binder?
A: -0.561

Q: And the “glycan array binding signal (z-score)” value (Gal3S6S(b1-4)GlcNAc6S)?
A: 0.29
